Inconclusive results are not listed. The source made the active and inactive calls. Unless noted, calls come from the whole dose curve; as a rule, active = well fitted curve in the direction sought with a large enough effect in the repeat runs; inconclusive = weak or mixed curves; inactive = no such curve, though single readings can be large; an effect the other way counts as inactive or inconclusive.
How the values were obtained:
[1] = qHTS assay to identify small molecule agonists of the sonic hedgehog signaling (Shh) pathway - cell viability counter screen (AID 1259366); note: nearly all actives have a fitted effect of over 50% in size
Summary of the method: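 Compounds in DMSO were pin-transferred onto 3T3 Gli1-Luc cells that had settled 4hr; plates then stood 24hr at 37C and 5% CO2. One hour before the end, CellTiter-Fluor was added and fluorescence recorded.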

[2] = qHTS assay to identify small molecule antagonists of the sonic hedgehog signaling (Shh) pathway - cell viability counter screen (AID 1259367); note: nearly all actives have a fitted effect of over 55% in size
Summary of the method: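 Using CellTiter-Fluor, viability of Gli1-Luc reporter 3T3 cells is read by fluorescence in the wells used for the Shh luciferase assay. Treatment lasts 23 hr with conditioned medium, then reagent 1 hr at 37C.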

[3] = qHTS assay to identify small molecule agonists of the sonic hedgehog signaling (Shh) pathway (AID 1259368; calls by dose curve; note: series mostly up to about 92 µM; nearly all actives have a fitted effect of over 15% in size)
Summary of the method: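 NIH/3T3-derived 3T3Gli1-Luc cells carrying a stably integrated Gli1 response element–firefly luciferase reporter were plated, left 4 hr at 37 C, then given compounds in DMSO for 24 hr. Luminescence was read 30 min after adding luciferase reagent.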

[4] = target: Estrogen receptor beta (Homo sapiens) (UniProt Q92731); test: qHTS assay to identify small molecule agonists of the estrogen receptor beta (ER-beta) signaling pathway (AID 1259377; active = well fitted activation curve with a large enough effect in the signal ratio in the repeat runs, not every such curve was filed as active; the % refers to the signal ratio)
Chain of Estrogen receptor beta (Homo sapiens) (Q92731 whole entry, looked up): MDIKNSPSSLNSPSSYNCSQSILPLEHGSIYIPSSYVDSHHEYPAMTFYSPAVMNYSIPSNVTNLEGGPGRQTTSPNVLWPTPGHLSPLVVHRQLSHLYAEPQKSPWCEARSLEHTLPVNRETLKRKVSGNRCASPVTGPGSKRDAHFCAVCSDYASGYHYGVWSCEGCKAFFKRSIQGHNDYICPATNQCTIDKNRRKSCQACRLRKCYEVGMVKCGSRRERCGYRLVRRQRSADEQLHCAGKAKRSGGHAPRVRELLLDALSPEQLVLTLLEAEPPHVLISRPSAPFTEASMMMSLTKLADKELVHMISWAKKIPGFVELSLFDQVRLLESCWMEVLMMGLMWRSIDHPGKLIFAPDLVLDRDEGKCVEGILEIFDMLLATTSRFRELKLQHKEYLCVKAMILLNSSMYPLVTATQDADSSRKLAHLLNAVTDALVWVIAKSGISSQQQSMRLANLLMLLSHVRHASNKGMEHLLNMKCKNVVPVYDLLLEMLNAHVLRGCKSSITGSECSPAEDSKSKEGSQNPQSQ
Summary of the method: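 qHTS in ER-beta-UAS-bla HEK293T cells: 6 hr settling, then 16 hr compound at 37C, then LiveBLAzer substrate 2 h at RT before fluorescence reading.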

[5] = qHTS assay to identify small molecule agonists of the androgen receptor (AR) signaling pathway in the presence of an antagonist - cell viability counter screen (AID 1259379); note: series mostly up to about 92 µM; nearly all actives have a fitted effect of over 25% in size
Summary of the method: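 MDA-kb2 human breast carcinoma cells (stable MMTV-luciferase, AR/GR responsive) were seeded 3,000 cells/well, pre-incubated 5 hr at 37C without CO2, then given 3.0uM nilutamide and compounds at 15 concentrations for 16 hr. Viability was read by CellTiter-Fluor fluorescence.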

[6] = target: Estrogen receptor beta (Homo sapiens) (UniProt Q92731); test: qHTS assay to identify small molecule antagonists of the estrogen receptor beta (ER-beta) signaling pathway (AID 1259378; active = well fitted inhibition curve with a large enough effect in the signal ratio in the repeat runs, not every such curve was filed as active; the % refers to the signal ratio)
Summary of the method: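 Antagonist mode: compounds added to beta-lactamase reporter HEK293T ER-beta-UAS cells stimulated with E2 (1nM final), 16 hr at 37C. LiveBLAzer B/G FRET substrate, 2 hours room temperature, fluorescence read-out.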

[7] = qHTS assay to identify small molecule agonists of the estrogen receptor beta (ER-beta) signaling pathway - cell viability counter screen (AID 1259380); note: nearly all actives have a fitted effect of over 30% in size
Summary of the method: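 ER-beta-UAS-bla HEK293T cells in medium with 2% charcoal-stripped FBS were preincubated 6 hr at 37C, dosed with compound in DMSO for 16 hr, then after the bla read, CellTiter-Glo was added for 30 min at room temperature; luminescence recorded.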

[8] = qHTS assay to identify small molecule antagonists of the estrogen receptor beta (ER-beta) signaling pathway - cell viability counter screen (AID 1259382);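 note: HEK293T cells carrying ER-beta-UAS-bla reporter stimulated with estradiol; series mostly up to about 92 µM; nearly all actives have a fitted effect of over 55% in size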
Summary of the method: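 ER-beta-UAS-bla HEK293T cells (2,000/well, 2% charcoal-stripped FBS) were pre-incubated 6 hr at 37C, then given compound plus 1nM final 17-beta-estradiol for 16 hr. Viability was read in the same wells by CellTiter-Glo luminescence after 30 min at room temperature.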

[9] = target: Androgen receptor (Homo sapiens) (UniProt P10275); test: qHTS assay to identify small molecule agonists of the androgen receptor (AR) signaling pathway in the presence of an antagonist (AID 1259381; calls by dose curve; note: nearly all actives have a fitted effect of over 15% in size)
Chain of Androgen receptor (Homo sapiens) (P10275 whole entry, looked up): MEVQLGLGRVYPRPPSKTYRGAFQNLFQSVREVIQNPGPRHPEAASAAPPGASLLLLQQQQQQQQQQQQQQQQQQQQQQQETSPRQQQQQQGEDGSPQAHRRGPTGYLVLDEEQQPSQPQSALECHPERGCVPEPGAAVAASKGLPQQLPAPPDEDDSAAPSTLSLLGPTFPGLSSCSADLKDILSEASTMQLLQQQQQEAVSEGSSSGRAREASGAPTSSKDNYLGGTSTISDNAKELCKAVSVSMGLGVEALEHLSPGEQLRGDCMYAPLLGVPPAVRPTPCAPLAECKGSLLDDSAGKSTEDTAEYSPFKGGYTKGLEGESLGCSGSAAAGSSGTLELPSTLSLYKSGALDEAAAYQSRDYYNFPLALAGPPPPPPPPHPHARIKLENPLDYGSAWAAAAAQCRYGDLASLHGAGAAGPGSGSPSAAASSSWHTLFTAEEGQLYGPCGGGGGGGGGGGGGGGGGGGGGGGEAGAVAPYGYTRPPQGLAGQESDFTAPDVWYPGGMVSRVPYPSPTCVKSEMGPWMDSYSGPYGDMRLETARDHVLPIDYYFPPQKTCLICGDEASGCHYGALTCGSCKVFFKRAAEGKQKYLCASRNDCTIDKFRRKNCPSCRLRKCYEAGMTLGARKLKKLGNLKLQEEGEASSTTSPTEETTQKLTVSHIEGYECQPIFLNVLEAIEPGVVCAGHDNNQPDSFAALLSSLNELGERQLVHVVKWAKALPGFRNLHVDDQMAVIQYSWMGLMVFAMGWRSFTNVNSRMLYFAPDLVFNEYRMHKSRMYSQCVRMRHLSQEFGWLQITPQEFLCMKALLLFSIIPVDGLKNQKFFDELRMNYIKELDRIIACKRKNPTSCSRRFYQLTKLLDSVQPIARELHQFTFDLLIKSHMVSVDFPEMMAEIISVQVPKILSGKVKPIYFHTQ
Summary of the method: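 MDA-kb2 human breast carcinoma cells carrying an MMTV-luciferase reporter (AR- and GR-responsive) were treated with compounds at 15 concentrations plus 3.0uM final nilutamide for 16hr at 37C without CO2; luminescence was read after ONE-Glo addition.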

[10] = qHTS assay to identify small molecule antagonists of the sonic hedgehog signaling (Shh) pathway (AID 1259369; calls by dose curve; note: nearly all actives have a fitted effect of over 45% in size)
Summary of the method: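 NIH/3T3-derived 3T3Gli1-Luc cells with stably integrated Gli1-Luc reporter were preincubated 4hr at 37 C, then given compounds in DMSO plus Shh conditioned medium and incubated 24hr. Firefly luciferase luminescence read after 30min reagent at room temperature.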

Measured: Potency

Cc1ccc(O)c([N+](=O)[O-])c1
inactive: [1] | [2] | [3] | [4] | [5]

CC/C=C\CCCCCCCCCCOC(C)=O
inactive: [1] | [2] | [3] | [4] | [6] | [5] | [7] | [8]

O=C1c2ccccc2C(=O)N1CO
inactive: [1] | [2] | [3] | [4] | [6] | [5] | [9] | [8]

OCCC(F)(F)C(F)(F)C(F)(F)C(F)(F)C(F)(F)C(F)(F)F
inactive: [1] | [2] | [3] | [4] | [6] | [5] | [7] | [8]

CCOC(=O)CN1CCCC1=O
inactive: [1] | [2] | [3] | [4] | [5] | [8]

CC(=O)Nc1ccc(S(=O)(=O)Nc2cc(C)on2)cc1
inactive: [1] | [3] | [10] | [5] | [7] | [8]

CCCCCCCCCCCBr
inactive: [1] | [3] | [4] | [6] | [5] | [8]

CN1CCN(C(=O)C2CCCCC2)CC1
inactive: [1] | [3] | [10] | [4] | [6] | [5] | [7]

C/C(=N\O)c1ccc(OCC(=O)N2CCCCC2)cc1
inactive: [1] | [10] | [4] | [5] | [7] | [9] | [8]

CC1=C(O)C(=O)CO1
inactive: [1] | [3] | [10] | [4] | [6] | [5] | [8]

COc1cc2nc(N3CCN(C(=O)C4CCCO4)CC3)nc(N)c2cc1OC (stereo unspecified)
inactive: [1] | [3] | [10] | [4] | [5] | [7] | [8]

CCOC(=O)c1ccc(N(C)C)cc1
inactive: [1] | [3] | [10] | [5] | [7] | [8]

O=P(O)(O)C(O)(Cc1cccnc1)P(=O)(O)O
inactive: [1] | [3] | [10] | [5] | [8]

CCO[Si](CC(C)C)(OCC)OCC
inactive: [1] | [3] | [10] | [4] | [6] | [5] | [8]

C[C@]12C=CC(=O)C=C1[C@@H](F)C[C@@H]1[C@@H]2[C@@H](O)C[C@@]2(C)[C@H]1CC[C@]2(O)C(=O)CO
inactive: [1] | [3] | [10] | [5] | [7]

CCCCCCCCCCCCCC(=O)OCC
inactive: [1] | [3] | [10] | [5]

CC(O)CCCCn1c(=O)c2c(ncn2C)n(C)c1=O (stereo unspecified)
inactive: [1] | [3] | [10] | [5] | [7] | [8]

COCc1nnc(-c2ccc[n+]([O-])c2)n1-c1c(Cl)c(Cl)cc2[nH]c(=O)c(=O)[nH]c12
inactive: [1] | [3] | [10] | [6] | [5] | [9] | [8]

CCCC[O][Al]([O]CCCC)[O]CCCC
inactive: [1] | [3] | [5] | [7]

CN(C)CCc1c[nH]c2ccc(CS(=O)(=O)N3CCCC3)cc12
inactive: [1] | [3] | [10] | [4] | [6] | [5] | [7] | [8]

CCO/C=C1\N=C(c2ccccc2)OC1=O
inactive: [2] | [3] | [10] | [4] | [6] | [5] | [7]

CC12CCCC=C1C(=O)OC2=O (stereo unspecified)
inactive: [1] | [3] | [10] | [5] | [7] | [9] | [8]

O=S(=O)(O)c1cc(I)c(O)c2ncccc12
inactive: [1] | [3] | [10] | [4] | [6] | [5] | [7] | [8]

CCCCCCC(=O)c1ccccc1
inactive: [1] | [3] | [10] | [6] | [5] | [7]

O=C(O)Cc1c(Cl)ccc(Cl)c1Cl
inactive: [1] | [3] | [4] | [6] | [5] | [7] | [8]

CC(=O)SCC(CC(=O)c1ccc(C)cc1)C(=O)O (stereo unspecified)
inactive: [1] | [3] | [10] | [4] | [6] | [5] | [8]

BrCCOc1ccccc1
inactive: [1] | [3] | [10] | [4] | [5] | [7] | [8]

Reference: PubChem BioAssay (Tox21)
